Menin-MLL FL inh: qHTS Assay for Inhibitors Targeting the Menin-MLL Interaction in MLL Related Leukemias: Competition With Fluorescein Labeled MLL-derived Peptide | Fluorescence polarization, fluorescein-MLL peptide displacement from menin | FP activity change, % at 61.4 µM | 290,000 tested, under 10 active; active = well fitted curve in the direction sought with a large enough effect in the polarisation, not every such curve was filed as active; inconclusive = small, poorly fitted or top-dose-only effect, or effect the other way, or a change in a side signal; inactive = no such curve, though single readings can be large or run the other way; the % refers to the polarisation; also: % of control where 0% means no effect
KCNH2 3.1 inh: qHTS for Inhibitors of KCHN2 3.1: Mutant qHTS. Potassium voltage-gated channel subfamily H member 2, brain isoform KCNH2 3.1 (human). U2OS KCNH2 3.1, thallium flux FluxOr; hits give low values. activity change, % (tested at about 1.8 µM). 340,000 tested, 0.95% active. AID 720553, 2013;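 active = maximum activity change below -70%; inconclusive = maximum activity change from -70% to -50%; inactive = maximum activity change above -50%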;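 also: thallium influx rate constant from kinetic fluorescence after stimulation buffer; % is scaled to controls: 0 for no effect and ±100 for the full control effect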
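Normalized rate constant (relative to positive and negative DMSO controls) derived from a 2 min kinetic fluorescence read after stimulation; U2OS cells expressing the 3.1 isoform via virus at 1.77 x 10^8 /mL.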
MLL CXXC-DNA inh: qHTS Fluorescence Polarization Assay for Inhibitors of MLL CXXC domain - DNA interaction. Histone-lysine N-methyltransferase 2A (Homo sapiens), Q03164. MLL-CXXC / FITC-HOXA9 DNA fluorescence polarization. Potency, µM (top dose mostly 115 µM), inactives show at the highest dose activity change, negative = inhibition, hits mostly inhibitors. 290,000 tested, 0.037% active; active = well fitted inhibition curve with a large enough effect in the polarisation, with a control signal flat, not every such curve was filed as active; inconclusive = small, poorly fitted or top-dose-only effect, or effect the other way, or a change in a side signal; inactive = no such curve, though single readings can be large or run the other way; the % refers to the polarisation; also: potency is read from the fitted curve at half-maximal effect
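Fluorescence polarization: 7 uM MLL-CXXC (stock) preincubated 5 min with compounds, then 50 nM fluorescein-HOX-A9 DNA (stock) added; 30 min ambient. Buffer 50 mM Tris-HCl pH 7.5, 50 mM NaCl, 1 mM DTT, 0.05% BSA.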
hERG WT inh: qHTS for Inhibitors of KCHN2 3.1: Wildtype qHTS | 340,000 tested, 0.37% active | AID 720551, 2013 | activity change, % at 1.84 µM | U2OS, BacMam KCNH2, thallium flux FluxOr; hits give low values;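 active = maximum activity change below -70%; inconclusive = maximum activity change between -70% and -50%; inactive = maximum activity change above -50%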; also: % is scaled to controls: 0 for no effect and ±100 for the full control effect
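U2OS cells transduced with wild-type KCNH2 virus are loaded with FluxOr dye for 45 min, and thallium flux is measured in kinetic reads before and after stimulation buffer. Rate constants are normalized to DMSO controls.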
Menin MLL FP TR: qHTS Assay for Inhibitors Targeting the Menin-MLL Interaction in MLL Related Leukemias: Competition With Texas Red Labeled MLL-derived Mutant Peptide; Menin + Texas Red MLL mutant peptide, fluorescence polarization; Potency, µM (top dose mostly 61.6 µM), for the others: at the highest dose FP activity change, negative = inhibition, most hits filed as inhibitors; 270,000 tested, 0.23% active; active = well fitted inhibition curve with a large enough effect in the polarisation, with a control signal flat, not every such curve was filed as active; inconclusive = small, poorly fitted or top-dose-only effect, or effect the other way, or a change in a side signal; inactive = no such curve, though single readings can be large or run the other way; the % refers to the polarisation; also: potency is read from the fitted curve at half-maximal effect; % of control where 0% means no effect
* = called active by the depositor; ? = inconclusive; . = no result given; [ ] = dose if it differs, or a comment. The list is not random: actives were taken first. Their share in the collection is about 1.1%.

SMILES | Menin-MLL FL inh | KCNH2 3.1 inh | MLL CXXC-DNA inh | hERG WT inh | Menin MLL FP TR
CCOc1ccc(CN2CCN(Cc3cc4c(cc3Cl)OCO4)CC2CCO)cc1 (stereo not drawn) | 0 | -119* | -5% | -111* | .
O=C(Nc1ccc(S(=O)(=O)NCc2ccccc2)cc1)C1CCCCC1 | . | -72* | 6% | 5 | .
CS(=O)(=O)NC(=O)CCC/C=C\C[C@H]1C(=O)C[C@@H](O)[C@@H]1/C=C/[C@@H](O)COc1ccccc1 | 2 | . | . | . | ?
Cc1ccsc1CN(C)C(=O)CN1C(=O)NC2(CCCc3ccccc32)C1=O (stereo not drawn) | . | 9 | . | -3 | .
N#Cc1c(N2CCN(C(=O)c3ccccc3Cl)CC2)nc(-c2ccccc2)c2c1CCCC2 | 8 | -27 | -10% | -283* | -12%
Cc1c(NC(=O)COc2cccc3c2OC(C)(C)C3)c(=O)n(-c2ccccc2)n1C | -6 | -107* | 3% | -1 | -1%
O=C(COC(=O)/C=C/c1ccc(OC(F)F)cc1)Nc1ccc(S(=O)(=O)N2CCCC2)cc1 | 5 | -48 | 0% | -4 | ?
O=C(Cn1nnc(-c2ccccc2F)n1)Nc1ccc2c(c1)OCCO2 | -4 | 8 | 10% | -3 | 48%
COC(=O)c1ccc(CN2CCC(CO)(Cc3cccc(OC)c3)CC2)cc1 | -5 | -34 | 8% | . | 3%
Nc1nc(CN2CCCCCC2)nc(Nc2ccc(F)cc2)n1 | 7 | -73* | 7% | 28 | 1%
OCC[C@@H]1C[C@H](O)[C@@H](O)[C@@]2(CCc3ccccc3O2)O1 | -4 | 16 | -6% | -2 | 12%
CN1CCN(c2nc(-c3ccccc3Cl)nc3ccccc23)CC1 | 3 | -5 | 41% | 25 | 4%
Cc1ccc(S(=O)(=O)NCC(=O)N(CCc2ccccc2)CC(=O)NCc2ccco2)cc1 | 2 | -9 | 1% | -75* | -7%
CC(=O)Nc1ccc(NC(=O)c2ccc(N(C)S(=O)(=O)c3ccc(C)cc3)cc2)cc1 | . | 2 | -4% | 13 | .
COc1ccccc1-n1cnnc1SCC(=O)Nc1ccccc1 | -4 | -86* | -4% | -1 | -12%
COc1cc2c(cc1O)C(CSC)Cc1cc3c(cc1N(C)CC2)OCO3 (stereo not drawn) | . | 3 | . | -2 | .
CCOC(=O)C1(CCCc2ccccc2)CCN(C2CCSCC2)CC1 | 0 | -107* | -2% | -126* | ?
O=C(c1cccc(S(=O)(=O)N2CCOCC2)c1)N(Cc1ccc(F)cc1)Cc1ccco1 | 3 | -135* | -16% | 42 | -17%
Cc1cnc(C(=O)OCC(=O)Nc2ccc(OCc3ccccc3)cc2)cn1 | . | 7 | . | -4 | .
COCC(=O)N1CCC(n2nccc2NC(=O)c2ccccc2OC)CC1 | . | 15 | 63% | -6 | .
CC1=NN(c2nc(N)nc(/C(C#N)=C/c3ccc([N+](=O)[O-])o3)n2)C(C)(C)C1 | . | -72* | . | -6 | .
COc1ccc(S(=O)(=O)N2CCC(C(=O)NCCC(=O)NCc3cccnc3)CC2)cc1 | . | -9 | . | -74* | .
CCOC(=O)c1c(NC(=O)c2nn(CC)cc2Br)sc(C)c1C | 1 | -72* | 12% | 6 | 69%
O=C(N/N=C\c1cn(-c2ccccc2)nc1-c1ccccc1)c1ccc(Br)o1 | -1 | -9 | 21% | 11 | 32µM*
OC1(c2ccc(Cl)cc2)CCN(Cc2cn[nH]c2-c2ccccc2)CC1 | -3 | -87* | -1% | ? | .
SMILES | Menin-MLL FL inh | KCNH2 3.1 inh | MLL CXXC-DNA inh | hERG WT inh | Menin MLL FP TR
CNc1nc(NC)c2cn[nH]c2n1 | . | . | . | -3 | .
Cc1noc(C)c1CSc1nc2[nH]ncc2c(=O)n1-c1ccccc1 | 4 | -18 | -5% | 14 | 7%
COC1=C/C(=C/c2c(N)n3nc(CC(=O)N4CCCC4)sc3nc2=O)C=CC1=O | ? | 16 | ? | -2 | 3%
CN(C(=O)COC(=O)C1CSC2(C)CCC(=O)N12)c1ccccc1 (stereo not drawn) | . | 13 | . | 3 | .
COc1ccc(N2CCN(CCCNC(=O)c3ccc(CS(=O)(=O)c4ccc(Cl)cc4)o3)CC2)cc1 | . | -99* | ? | -21 | .
O=C(Nc1ccc(OCC(=O)N2CCOCC2)cc1)Nc1cccc(Cl)c1 | -2 | -82* | -6% | 14 | ?
CC1CN(CCOc2ccc([N+](=O)[O-])cc2)CC(C)O1 (stereo not drawn) | . | -6 | 2% | 40 | 8%
O=C(O)CCC(=O)N1CCc2c([nH]c3ccccc23)C1C(F)(F)F (stereo not drawn) | -3 | -85* | -8% | -2 | 32%
O=C1C2C(C(=O)N1/N=C/c1ccc([N+](=O)[O-])o1)C1C=CC2C12CC2 (stereo not drawn) | 3 | 0 | 9% | 4 | -11%
Cc1cnc(NCCc2ccccc2)s1 | -1 | 12 | 1% | -7 | -2%
Cc1ccc(C)c(NC(=O)CCC(=O)N2CCOc3ccccc32)c1 | -2 | 6 | . | 4 | 15%
COc1ccc(C(=O)NC(=S)Nc2ccc(N3CCCC3)cc2)cc1 | -1 | -89* | 9% | -1 | ?
CN(C)C1=NCCN1CCCC1CCCCC1 | . | -28 | . | -2 | .
Cc1cc([N+](=O)[O-])nn1CCCC(=O)Nc1cc(Cl)ccc1Cl | 0 | -20 | 2% | 0 | 10%
Cc1cc(C)cc(NC(=O)CN2CCN(CCN=CC3=C(O)CC(C)(C)CC3=O)CC2)c1 | -2 | -93* | -1% | 5 | 7%
Cc1ccc(C)n1-c1nnc(N2CCC(C(=O)NCCCN3CCN(C)CC3)CC2)s1 | -2 | 6 | . | -12 | -16%
O=c1[nH]cnc(O)c1C(c1ccc([N+](=O)[O-])cc1)c1c(O)nc[nH]c1=O | 2 | -181* | -1% | -4 | 1%
Cc1ccc(C2CC(=O)C(C=NCCN3CCN(CC(=O)Nc4cc(C)cc(C)c4)CC3)=C(O)C2)cc1 (stereo not drawn) | -6 | -24 | -3% | 13 | -20%
Cc1ccc(O)c(NC(=O)CSc2ccc(Cl)cc2)c1 | -2 | -105* | 0% | -12 | 16%
COCCNS(=O)(=O)c1ccc2c3c(cccc13)C(=O)N2C | -3 | -1 | 6% | 1 | -1%
COc1ccc(OCC(=O)N2CCCC(Nc3ccc(C)c(C)c3)C2)cc1 (stereo not drawn) | . | -87* | . | -9 | .
COc1ccc(CN2CCCC(C(=O)N(C)Cc3ccccc3)C2)cc1OC (stereo not drawn) | 5 | -75* | -6% | -9 | 0%

Assay outcomes: PubChem BioAssay, National Center for Advancing Translational Sciences (NCATS)
